# Experimental data reported in the supplement of paper PMC8728848.
# Only a selection was taken, and the strongest signals are over-represented in it overall.
# B1: MIC1 (Toxoplasma gondii), O00834 (protein)
# chain: VGPEAYGEASHSHSPASGRYIQQMLDQRCQEIAAELCQSGLRKMCVPSSRIVARNAVGITHQNTLQWRCFDTASLLESNQENNGVNCVDDCGHTIPCPGGVHRQNSNHATRHEILSKLVEEGVQRFCSPYQASANKYCNDKFPGTIARRSKGFGNNVEVAWRCYEKASLLYSVYAECASNCGTTWYCPGGRRGTSTELDKRHYTEEEGIRQAIGSVDSPCSEVEVCLPKDENPPLCLDESGQISRT
# Key:
# Assay in all cases: glycan array binding signal (z-score within array); higher = stronger binding
# Details in all cases: glycan notation: IUPAC condensed, linker removed
# [1] = target: Fuc(a1-2)Gal(b1-4)[Fuc(a1-3)]GlcNAc(b1-3)Gal(b1-4)Glc
# Procedure, shortened: (§1)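 The Consortium for Functional Glycomics database supplied 3228 glycan arrays, of which those lacking an available protein sequence were dropped. The binding signal, a within-array Z-score, was averaged across arrays of the same protein sequence and across linkers. Negative scores can be read as non-binding.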
# [2] = target: Fuc(a1-2)[Gal(a1-3)]Gal(b1-4)GlcNAc(b1-3)Gal(b1-4)Glc
# Procedure, shortened: as §1
# [3] = target: Fuc(a1-3)[Gal3S(b1-4)]Glc
# Procedure, shortened: as §1
# Fuc(a1-6)GlcNAc = target: Fuc(a1-6)GlcNAc
# Procedure, shortened: as §1
# [4] = target: Gal(b1-4)GlcNAc(b1-3)[Gal(b1-4)GlcNAc(b1-6)]Gal(b1-4)GlcNAc(b1-3)[Gal(b1-4)GlcNAc(b1-6)]Gal(b1-4)GlcNAc(b1-3)[Gal(b1-4)GlcNAc(b1-6)]Gal(b1-4)GlcNAc(b1-3)[Gal(b1-4)GlcNAc(b1-6)]Gal(b1-4)GlcNAc(b1-3)Gal(b1-4)Glc
# Procedure, shortened: as §1
# [5] = target: Glc(b1-3)Glc(b1-3)Glc(b1-3)Glc(b1-3)Glc(b1-3)Glc(b1-3)Glc
# Procedure, shortened: as §1
# Glc(b1-4)Glc = target: Glc(b1-4)Glc
# Procedure, shortened: as §1
# [6] = target: Glc(b1-4)Glc(b1-4)Glc(b1-4)Glc(b1-4)Glc(b1-4)Glc(b1-4)Glc(b1-4)Glc(b1-4)Glc
# Procedure, shortened: as §1
# [7] = target: Glc(b1-4)Glc(b1-4)Glc(b1-4)Glc(b1-4)Glc(b1-4)Glc(b1-4)Glc(b1-4)Glc(b1-4)Glc(b1-4)Glc
# Procedure, shortened: as §1
# [8] = target: GlcNAc(a1-4)Gal(b1-3)[Fuc(a1-2)]Gal
# Procedure, shortened: as §1
# [9] = target: Kdn(a2-3)[GalNAc(b1-4)]Gal(b1-3)GlcNAc
# Procedure, shortened: as §1
# Man(a1-6)Man = target: Man(a1-6)Man
# Procedure, shortened: as §1
# [10] = target: Neu5Ac(a2-3)Gal(b1-4)GlcNAc(b1-2)Man(a1-3)[Neu5Ac(a2-3)Gal(b1-4)GlcNAc(b1-2)Man(a1-6)]Man(b1-4)GlcNAc(b1-4)[Fuc(a1-6)]GlcNAc
# Procedure, shortened: as §1
# [11] = target: Neu5Ac(a2-3)Gal(b1-4)GlcNAc6S(b1-3)Gal6S(b1-3)GlcNAc6S
# Procedure, shortened: as §1
# [12] = target: Neu5Ac(a2-3)Gal(b1-4)[Fuc(a1-3)]GlcNAc(b1-3)Gal(b1-4)Glc
# Procedure, shortened: as §1
# [13] = target: Neu5Ac(a2-3)Gal6S(b1-4)[Fuc(a1-3)]GlcNAc6S(b1-3)Gal(b1-4)Glc
# Procedure, shortened: as §1
# [14] = target: Neu5Ac(a2-3)[GalNAc(b1-4)]Gal(b1-3)GalNAc(b1-4)[Neu5Ac(a2-3)]Gal(b1-4)Glc
# Procedure, shortened: as §1
# [15] = target: Neu5Ac(a2-3)[GalNAc(b1-4)]Gal(b1-4)Glc
# Procedure, shortened: as §1
# Neu5Ac(a2-6)Gal(b1-4)Glc = target: Neu5Ac(a2-6)Gal(b1-4)Glc
# Procedure, shortened: as §1
# [16] = target: Neu5Ac(a2-8)Neu5Ac(a2-3)Gal(b1-3)GalNAc(b1-4)[Neu5Ac(a2-8)Neu5Ac(a2-3)]Gal(b1-4)Glc
# Procedure, shortened: as §1
# [17] = target: Neu5Gc(a2-3)Gal(b1-3)GlcNAc(b1-3)Gal(b1-4)Glc
# Procedure, shortened: as §1
# [18] = target: Neu5Gc(a2-3)[GalNAc(b1-4)]Gal
# Procedure, shortened: as §1
# [19] = target: Neu5Gc(a2-6)Gal(b1-3)GlcNAc(b1-3)Gal(b1-4)Glc
# Procedure, shortened: as §1
# [20] = target: Neu5Gc(a2-6)Gal(b1-4)GlcNAc(b1-2)Man(a1-3)[Neu5Gc(a2-6)Gal(b1-4)GlcNAc(b1-2)Man(a1-6)]Man(b1-4)GlcNAc(b1-4)GlcNAc
# Procedure, shortened: as §1
# Neu5Gc(a2-6)GalNAc = target: Neu5Gc(a2-6)GalNAc
# Procedure, shortened: as §1
# [21] = target: Xyl(a1-6)Glc(b1-4)[Xyl(a1-6)]Glc(b1-4)[Xyl(a1-6)]Glc(b1-4)Glc
# Procedure, shortened: as §1
binder,measurement,setting,value
B1,glycan array binding signal (z-score),[1],-0.296
same,glycan array binding signal (z-score),[2],-0.253
same,glycan array binding signal (z-score),[3],-0.041
same,glycan array binding signal (z-score),Fuc(a1-6)GlcNAc,-0.287
same,glycan array binding signal (z-score),[4],-0.287
same,glycan array binding signal (z-score),[5],-0.287
same,glycan array binding signal (z-score),Glc(b1-4)Glc,-0.287
same,glycan array binding signal (z-score),[6],-0.287
same,glycan array binding signal (z-score),[7],-0.287
same,glycan array binding signal (z-score),[8],-0.299
same,glycan array binding signal (z-score),[9],-0.274
same,glycan array binding signal (z-score),Man(a1-6)Man,-0.312
same,glycan array binding signal (z-score),[10],2.46
same,glycan array binding signal (z-score),[11],4.52
same,glycan array binding signal (z-score),[12],0.087
same,glycan array binding signal (z-score),[13],2.46
same,glycan array binding signal (z-score),[14],1.29
same,glycan array binding signal (z-score),[15],2.98
same,glycan array binding signal (z-score),Neu5Ac(a2-6)Gal(b1-4)Glc,-0.342
same,glycan array binding signal (z-score),[16],-0.411
same,glycan array binding signal (z-score),[17],2.33
same,glycan array binding signal (z-score),[18],4.78
same,glycan array binding signal (z-score),[19],2.08
same,glycan array binding signal (z-score),[20],0.198
same,glycan array binding signal (z-score),Neu5Gc(a2-6)GalNAc,4.8
same,glycan array binding signal (z-score),[21],-0.287
